The results in this text go back to ChEMBL document CHEMBL3988442, “University of Dundee, Small-Polar-MMV Screening Library” (2021).

Molecules are shown by their SMILES.

The target of the experiment is AMP-activated protein kinase, AMPK (Homo sapiens) (UniProt P54646+O43741+P54619+Q9UGJ0+Q9Y478+Q13131+Q9UGI9). Kind of experiment: AMP-dependent Kinase enzyme assay. An in vitro enzyme assay that detects ADP turnover that is directly proportional to AMPK activity. This uses naive AMPK that is activated during the assay with MK-8722. The format is functional. Also on record: scale not given: direction of the effect not stated beside the values. The settings on record: 30 µM.
On to `CCc1ccc(CCC(=O)N2CCC(=O)Nc3cccnc32)cc1`, for which the Percent Effect worked out at 0.539%.

Take `CN1CCCC1CCNC(=O)c1ccccc1-n1cnc(CN)c1` (stereo not given): the Percent Effect was 7.02%.

For the molecule `COCCN(Cc1sccc1C)C(=O)COc1ccccc1O`, the Percent Effect came to 2.3%.

Regarding `CCCC(=O)NCCc1cc(NC)nc(-c2ccccn2)n1`, the Percent Effect was -2.74%.

For the molecule `Cn1cc(Cl)c(CN(Cc2ccsc2)CC2CCCO2)n1` (stereo not given), the Percent Effect is 2.65%.

With `Cc1ccccc1Cn1cnc2oc(C)c(C(=O)O)c2c1=O`, the Percent Effect was found to be 9.55%.

With `CN(C)C(=O)c1ccc2c(c1)nc(N1CC[C@H](O)C1)n2C`, the Percent Effect turned out to be 1.76%.

As to `Cc1c(CN2Cc3nccn3CC2c2ccccc2)cnn1C` (stereo not given), the Percent Effect was found to be 7.11%.

With `CC(C)N(Cc1ccc(C(=O)O)o1)C(C)C`, the Percent Effect was found to be 2.21%.

Consider `CN(Cc1ccoc1)C(=O)C1CCN(C(=O)C2CCCC2)CC1`, for which the Percent Effect is -3.16%.

Turning to `Cc1noc(C)c1C(=O)N[C@@H]1CCC[C@@H](Oc2ccccc2)[C@@H]1O`, the Percent Effect came to 19.1%.

`CCCn1cc(CN2CCOCC2c2[nH]ncc2C)cn1` (stereo not given): the Percent Effect is 14.3%.

Regarding `CC(C)CNC(=O)c1[nH]nc(C2CC2)c1Br`, the Percent Effect was -2.23%.

For the molecule `CC(O)c1cnn(-c2ccccc2)c1` (stereo not given), the Percent Effect was determined as 12.6%.

As for `CS(=O)(=O)Cc1noc(CN(Cc2ccco2)c2ccccc2)n1`, the Percent Effect came to 3.02%.

As for `Cc1cnn(C2CN(Cc3nc4cc(Cl)ccc4n3C)C2)c1`, the Percent Effect is -6.13%.

As for `CN1CCCN(c2ccc(F)cc2CNC(=O)c2ccsc2)CC1`, the Percent Effect was 5.4%.

On to `CNc1ccc(C2CN(c3cc(C)ncn3)CCO2)nc1` (stereo not given), for which the Percent Effect was 10.8%.

As to `COc1c(C(=O)NC(C)Cc2ccccc2Cl)c(C)nn1C` (stereo not given), the Percent Effect was 0.464%.

Regarding `COCC1(C(=O)N[C@H]2CN(c3ccnc(C)c3)C[C@@H]2C2CC2)CCC1`, the Percent Effect is -1.57%.

On to `CCOC(=O)C1(NCC(=O)Nc2cc(C)ccc2OC)CCCC1`, for which the Percent Effect was 0.781%.

In the case of `CSCC(=O)N1CCN(CC(O)C(C)(C)C)CC1` (stereo not given), the Percent Effect was -3.62%.

With `CCS(=O)(=O)N1Cc2ccccc2CC1C(=O)OCc1c(C)noc1C` (stereo not given), the Percent Effect is -0.838%.

As for `O=C(NCCCc1nnc2ccccn12)c1ccccc1C1CCNC1` (stereo not given), the Percent Effect is 1.24%.

For `CC(CNC(=O)c1cnc[nH]1)Oc1ccc(Cl)cc1` (stereo not given), the Percent Effect is 4.75%.

On to `CC(C)Cn1ccnc1CNC(=O)N1CCCC1CN1CCOCC1` (stereo not given), for which the Percent Effect is -4.29%.

`CC(NC(=O)NC1CCN(Cc2ccncc2)CC1)c1ccc(F)cc1` (stereo not given): the Percent Effect is 7.79%.

In the case of `COCC[C@]1(O)CCN(CC(=O)NCc2ccccc2C)C[C@H]1C`, the Percent Effect stood at 8.23%.

For the molecule `CCOc1ccccc1CN(C)C(=O)CN1C(=O)OC[C@@H]1C(C)C`, the Percent Effect was determined as 5.19%.

Turning to `Cn1cnc(S(=O)(=O)N2CCCC2c2ccnc3nccn23)c1` (stereo not given), the Percent Effect is 0.76%.

As for `Cc1nccn1CCN(C)C(=O)c1cn(-c2ccccc2)nn1`, the Percent Effect is -5.19%.

Take `Cc1cc(C(=O)N2CCCC(c3ccc(C(=O)O)cc3)C2)c(C)o1` (stereo not given): the Percent Effect was 4.65%.

Turning to `Cc1cc(C2CCCN(CCC(=O)N3CCc4ccccc43)C2)n[nH]1` (stereo not given), the Percent Effect is -4.69%.

As for `CCC[C@@H]1CN(Cc2ccc(C(F)(F)F)nc2)C[C@H]1C(=O)O`, the Percent Effect was -4.32%.

For the molecule `O=C(CNC(=O)c1ccccc1I)NCc1ccccc1F`, the Percent Effect amounted to 4.78%.

As for `CN(C)c1ccc(C(=O)Nc2ccn(CC(N)=O)n2)cn1`, the Percent Effect turned out to be 10.9%.

Take `Cc1nccn1-c1nccnc1C1CCCN(C2CCCC2)C1` (stereo not given): the Percent Effect was determined as 12.6%.

For `CC(C)Cn1nc(-c2ccc(C(=O)O)cc2)cc1-c1ccc(F)cc1`, the Percent Effect turned out to be 22.7%.

On to `Cc1ccc(CNc2cc3c(cc2Cl)NC(=O)CO3)cc1C`, for which the Percent Effect was -0.667%.

Consider `CCc1oc(C(=O)NCCSc2ncn[nH]2)cc1CN1CCCC1`, for which the Percent Effect worked out at 1.9%.
